Outcome and AC50 data for 20 molecules are collected here from PubChem BioAssay (EPA / NIEHS).

The target in assay [1] is Type-1 angiotensin II receptor (Homo sapiens) (UniProt P30556). The assay can be described thus: NVS_GPCR_hAT1: NovaScreen (NVS) G Protein-Coupled Receptor Assay for human Angiotensin II receptor type 1 (AT1) (AID 2283263). An outline of the steps: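 Hits from a 25 uM duplicate screen (threshold e.g. 30% inhibition) were run in concentration-response with 50 uM top concentration. Displacement of specific radioligand from KAN-TS membrane preparations measured after 3 h by filter scintillation, DMSO as baseline.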

In assay [2] the target is human Adrenergic, Beta 3 Receptor (Adrb3), ADRB3 (gene 155) (UniProt P13945). The assay can be described thus: NVS_GPCR_hAdrb3: NovaScreen (NVS) G Protein-Coupled Receptor Assay for human Adrenergic, Beta 3 Receptor (Adrb3) (AID 2283262). An outline of the steps:
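A cell-free filter binding assay read by scintillation counting, with displacement of a specific radioligand measured after 1 hour. The receptor source was SK-N-MC extracts (cells pretreated with isoproterenol and 8-bromo-cAMP). Compounds were first tested at 25 uM in duplicate and then in concentration series.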

The target in assay [3] is human Histamine 1 Receptor (H1), HRH1 (gene 3269) (UniProt P35367). The assay can be described thus: NVS_GPCR_hH1: NovaScreen (NVS) G Protein-Coupled Receptor Assay for human Histamine 1 Receptor (H1) (AID 2283268). An outline of the steps:
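Filter-based scintillation detection of radioligand binding to human H1, 1 h incubation; chemicals screened in duplicate at 25 uM, then concentration-response; signal loss relative to DMSO taken as activity.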

For assay [4], the target named is Beta-2 adrenergic receptor (Homo sapiens) (UniProt P07550). The assay can be described thus: NVS_GPCR_hAdrb2: NovaScreen (NVS) G Protein-Coupled Receptor Assay for human Adrenergic, Beta 2 Receptor (Adrb2) (AID 2283261). An outline of the steps:
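Compounds screened in duplicate at 25 uM, then actives in concentration series. Human beta-2 receptor from CHO material, cell-free; radioligand displacement after 1 h measured by filtration and scintillation against DMSO baseline.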

Assay [5] has as its target D(1A) dopamine receptor (Homo sapiens) (UniProt P21728). The assay can be described thus: NVS_GPCR_hDRD1: NovaScreen (NVS) G Protein-Coupled Receptor Assay for human Dopamine Receptor D1 (DRD1) (AID 2283269). An outline of the steps:
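Radioligand displacement binding on membranes/protein extracted from HEK293 expressing human D1, cell-free; read 1 h after dosing by filter-based scintillation counting. Primary screen in duplicate at 25 uM, actives followed up in concentration series; signal loss versus DMSO baseline.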

Assay [6] deals with human Dopamine Receptor D4.4 (DRD4.4), DRD4 (gene 1815) (UniProt P21917). The assay can be described thus: NVS_GPCR_hDRD4.4: NovaScreen (NVS) G Protein-Coupled Receptor Assay for human Dopamine Receptor D4.4 (DRD4.4) (AID 2283264). An outline of the steps:
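Filter-binding assay with a tritiated or iodinated ligand, cell-free receptor prepared from CHO, 1 hour. Loss of bound radioactivity versus DMSO; single 25 uM duplicate screen, then concentration-response for actives.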

Assay [7] concerns the target human Adrenergic, Alpha 2c Receptor (Adra2C), ADRA2C (gene 152) (UniProt P18825). The assay can be described thus: NVS_GPCR_hAdra2C: NovaScreen (NVS) G Protein-Coupled Receptor Assay for human Adrenergic, Alpha 2c Receptor (Adra2C) (AID 2283259). An outline of the steps: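 Screened first in duplicate at 25 uM, with actives then run as concentration series. Membranes from Sf9 cells were exposed for 1 h, and displacement of radioligand was counted after filtration, using DMSO as baseline.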

The target of assay [8] is human Dopamine Receptor D2 (DRD2), DRD2 (gene 1813) (UniProt P14416). The assay can be described thus: NVS_GPCR_hDRD2s: NovaScreen (NVS) G Protein-Coupled Receptor Assay for human Dopamine Receptor D2 (DRD2) (AID 2283266). An outline of the steps:
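Test compound (25 uM, duplicate in the primary screen; concentration series at follow-up) competed with radioligand for human DRD2 in CHO-derived membrane protein. Filter-based scintillation counting was done 1.5 hours after dosing, with loss of signal analysed against DMSO.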

The target of assay [9] is human Endothelin Receptor Type B (ETB), EDNRB (gene 1910) (UniProt P24530). The assay can be described thus: NVS_GPCR_hETB: NovaScreen (NVS) G Protein-Coupled Receptor Assay for human Endothelin Receptor Type B (ETB) (AID 2283267). An outline of the steps: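 Filter-based scintillation readout of radioligand displacement, 4 h, using membranes from human astrocytoma cells. Actives from a 25 uM duplicate screen were retested in concentration-response (top 50 uM) relative to DMSO baseline.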

Assay [10] concerns the target human Endothelin Receptor Type A (ETA), EDNRA (gene 1909) (UniProt P25101). The assay can be described thus: NVS_GPCR_hETA: NovaScreen (NVS) G Protein-Coupled Receptor Assay for human Endothelin Receptor Type A (ETA) (AID 2283265). An outline of the steps:
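Binding of radioligand to membrane protein extracted from SH-SY5Y cells was read by filtration and scintillation after 3 h. Compounds were screened at 25 uM in duplicate, with hits followed up in singleton concentration series to 50 uM.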

Results filed as inconclusive are left out. The source made the active and inactive calls. How the source made its calls: active means hit-call score of the fitted dose curve at least 0.9, where 1 is the maximum; inconclusive means response in the unintended direction; inactive means score below 0.9.

human Adrenergic, Alpha 2c Receptor (Adra2C), ADRA2C (gene 152), sequence (P18825 whole entry, looked up): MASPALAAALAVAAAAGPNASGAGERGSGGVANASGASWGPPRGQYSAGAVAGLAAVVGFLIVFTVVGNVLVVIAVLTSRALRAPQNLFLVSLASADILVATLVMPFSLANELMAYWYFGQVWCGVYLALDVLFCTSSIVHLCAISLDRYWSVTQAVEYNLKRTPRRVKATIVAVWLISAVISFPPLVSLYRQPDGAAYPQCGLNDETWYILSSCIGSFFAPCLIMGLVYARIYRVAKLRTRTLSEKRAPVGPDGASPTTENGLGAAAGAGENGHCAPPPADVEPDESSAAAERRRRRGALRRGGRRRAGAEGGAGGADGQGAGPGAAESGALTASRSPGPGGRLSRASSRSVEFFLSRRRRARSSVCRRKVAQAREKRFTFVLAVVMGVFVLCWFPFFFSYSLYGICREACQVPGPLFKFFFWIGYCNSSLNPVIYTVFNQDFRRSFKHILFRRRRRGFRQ
human Histamine 1 Receptor (H1), HRH1 (gene 3269), sequence (P35367 whole entry, looked up): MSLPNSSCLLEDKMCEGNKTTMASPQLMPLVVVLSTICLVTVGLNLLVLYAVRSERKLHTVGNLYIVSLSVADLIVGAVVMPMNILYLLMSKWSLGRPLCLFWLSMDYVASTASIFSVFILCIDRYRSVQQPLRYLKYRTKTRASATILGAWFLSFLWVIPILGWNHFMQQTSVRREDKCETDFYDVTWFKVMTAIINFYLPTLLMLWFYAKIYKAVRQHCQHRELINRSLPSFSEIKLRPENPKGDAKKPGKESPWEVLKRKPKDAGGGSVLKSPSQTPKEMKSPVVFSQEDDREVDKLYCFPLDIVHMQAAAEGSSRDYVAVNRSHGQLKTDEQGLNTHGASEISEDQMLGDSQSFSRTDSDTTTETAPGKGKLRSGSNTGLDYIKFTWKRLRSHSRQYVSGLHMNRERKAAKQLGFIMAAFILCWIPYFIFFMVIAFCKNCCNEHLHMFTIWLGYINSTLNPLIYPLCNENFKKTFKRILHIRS
D(1A) dopamine receptor (Homo sapiens), sequence (P21728 whole entry, looked up): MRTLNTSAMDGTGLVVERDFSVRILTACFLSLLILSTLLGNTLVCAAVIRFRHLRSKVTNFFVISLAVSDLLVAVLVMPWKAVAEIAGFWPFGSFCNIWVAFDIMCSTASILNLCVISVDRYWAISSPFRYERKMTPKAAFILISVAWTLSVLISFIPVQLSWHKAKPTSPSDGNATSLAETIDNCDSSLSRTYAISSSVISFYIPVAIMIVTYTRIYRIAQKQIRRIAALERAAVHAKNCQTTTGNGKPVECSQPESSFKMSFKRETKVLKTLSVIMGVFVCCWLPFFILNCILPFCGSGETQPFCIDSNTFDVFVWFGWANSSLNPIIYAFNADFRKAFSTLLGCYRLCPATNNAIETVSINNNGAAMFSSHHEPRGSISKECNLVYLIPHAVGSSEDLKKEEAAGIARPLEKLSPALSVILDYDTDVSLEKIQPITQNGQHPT
human Dopamine Receptor D4.4 (DRD4.4), DRD4 (gene 1815), sequence (P21917 whole entry, looked up): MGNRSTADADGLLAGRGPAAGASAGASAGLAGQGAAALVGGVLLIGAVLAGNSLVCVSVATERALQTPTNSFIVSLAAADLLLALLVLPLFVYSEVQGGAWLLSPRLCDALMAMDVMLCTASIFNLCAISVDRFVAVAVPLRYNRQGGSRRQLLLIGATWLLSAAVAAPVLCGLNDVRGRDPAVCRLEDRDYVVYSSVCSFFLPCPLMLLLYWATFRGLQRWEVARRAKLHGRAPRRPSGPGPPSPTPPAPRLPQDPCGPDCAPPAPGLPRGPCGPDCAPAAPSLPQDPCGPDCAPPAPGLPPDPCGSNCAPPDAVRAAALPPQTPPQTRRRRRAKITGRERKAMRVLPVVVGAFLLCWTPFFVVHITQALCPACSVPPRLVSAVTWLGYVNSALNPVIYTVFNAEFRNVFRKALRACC
human Adrenergic, Beta 3 Receptor (Adrb3), ADRB3 (gene 155), sequence (P13945 whole entry, looked up): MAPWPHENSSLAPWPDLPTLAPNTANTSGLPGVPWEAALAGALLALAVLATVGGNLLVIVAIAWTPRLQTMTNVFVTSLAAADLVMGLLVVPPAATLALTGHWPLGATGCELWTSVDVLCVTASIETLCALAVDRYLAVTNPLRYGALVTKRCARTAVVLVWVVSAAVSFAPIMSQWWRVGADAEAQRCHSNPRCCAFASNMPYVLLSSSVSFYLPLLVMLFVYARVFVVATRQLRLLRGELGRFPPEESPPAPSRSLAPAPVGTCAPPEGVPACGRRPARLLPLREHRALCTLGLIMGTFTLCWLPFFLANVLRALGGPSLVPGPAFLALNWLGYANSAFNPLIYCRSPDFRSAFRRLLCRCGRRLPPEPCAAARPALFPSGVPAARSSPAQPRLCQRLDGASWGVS
human Dopamine Receptor D2 (DRD2), DRD2 (gene 1813), sequence (P14416 whole entry, looked up): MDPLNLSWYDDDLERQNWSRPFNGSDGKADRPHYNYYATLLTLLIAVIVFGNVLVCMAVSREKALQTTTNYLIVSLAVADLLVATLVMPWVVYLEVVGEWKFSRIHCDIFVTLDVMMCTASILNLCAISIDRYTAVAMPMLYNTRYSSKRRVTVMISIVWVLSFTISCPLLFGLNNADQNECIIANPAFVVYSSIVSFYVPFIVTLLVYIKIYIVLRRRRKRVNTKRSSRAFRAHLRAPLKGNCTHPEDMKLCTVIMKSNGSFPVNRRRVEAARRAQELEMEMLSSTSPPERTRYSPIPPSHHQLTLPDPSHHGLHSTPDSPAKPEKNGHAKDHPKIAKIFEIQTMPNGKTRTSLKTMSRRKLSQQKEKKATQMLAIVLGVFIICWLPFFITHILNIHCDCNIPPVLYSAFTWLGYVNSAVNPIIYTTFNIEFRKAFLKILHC
Type-1 angiotensin II receptor (Homo sapiens), sequence (P30556 whole entry, looked up): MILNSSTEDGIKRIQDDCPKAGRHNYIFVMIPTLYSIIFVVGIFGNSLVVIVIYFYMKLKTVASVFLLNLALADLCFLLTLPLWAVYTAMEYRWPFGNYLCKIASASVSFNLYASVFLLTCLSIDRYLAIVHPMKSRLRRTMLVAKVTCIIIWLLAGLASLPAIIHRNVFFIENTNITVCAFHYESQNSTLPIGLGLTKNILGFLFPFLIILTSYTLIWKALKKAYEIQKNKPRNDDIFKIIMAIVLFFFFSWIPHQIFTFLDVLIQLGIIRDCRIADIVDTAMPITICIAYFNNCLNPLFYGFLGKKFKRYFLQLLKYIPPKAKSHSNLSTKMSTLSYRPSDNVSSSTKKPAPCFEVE
Beta-2 adrenergic receptor (Homo sapiens), sequence (P07550 whole entry, looked up): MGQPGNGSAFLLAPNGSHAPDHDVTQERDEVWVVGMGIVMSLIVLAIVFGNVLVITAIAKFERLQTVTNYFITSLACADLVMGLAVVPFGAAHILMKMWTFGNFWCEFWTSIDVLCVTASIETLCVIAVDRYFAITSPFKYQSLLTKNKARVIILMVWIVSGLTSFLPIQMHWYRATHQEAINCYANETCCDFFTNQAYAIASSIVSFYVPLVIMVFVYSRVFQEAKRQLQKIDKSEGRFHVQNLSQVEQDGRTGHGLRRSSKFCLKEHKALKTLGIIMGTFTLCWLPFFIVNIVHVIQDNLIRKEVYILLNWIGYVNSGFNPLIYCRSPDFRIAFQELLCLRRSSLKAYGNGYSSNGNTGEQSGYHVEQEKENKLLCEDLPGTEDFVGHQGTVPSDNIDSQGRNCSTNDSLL
human Endothelin Receptor Type A (ETA), EDNRA (gene 1909), sequence (P25101 whole entry, looked up): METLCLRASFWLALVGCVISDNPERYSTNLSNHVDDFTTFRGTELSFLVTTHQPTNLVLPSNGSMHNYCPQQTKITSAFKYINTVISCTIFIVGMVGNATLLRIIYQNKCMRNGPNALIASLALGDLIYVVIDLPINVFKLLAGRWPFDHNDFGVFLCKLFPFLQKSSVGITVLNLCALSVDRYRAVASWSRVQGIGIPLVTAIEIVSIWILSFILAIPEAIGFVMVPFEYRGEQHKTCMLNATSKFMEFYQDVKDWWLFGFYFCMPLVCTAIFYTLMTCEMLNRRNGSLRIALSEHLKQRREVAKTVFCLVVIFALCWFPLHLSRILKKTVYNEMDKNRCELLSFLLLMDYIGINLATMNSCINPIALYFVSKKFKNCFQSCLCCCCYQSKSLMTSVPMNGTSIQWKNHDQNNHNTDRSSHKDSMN
human Endothelin Receptor Type B (ETB), EDNRB (gene 1910), sequence (P24530 whole entry, looked up): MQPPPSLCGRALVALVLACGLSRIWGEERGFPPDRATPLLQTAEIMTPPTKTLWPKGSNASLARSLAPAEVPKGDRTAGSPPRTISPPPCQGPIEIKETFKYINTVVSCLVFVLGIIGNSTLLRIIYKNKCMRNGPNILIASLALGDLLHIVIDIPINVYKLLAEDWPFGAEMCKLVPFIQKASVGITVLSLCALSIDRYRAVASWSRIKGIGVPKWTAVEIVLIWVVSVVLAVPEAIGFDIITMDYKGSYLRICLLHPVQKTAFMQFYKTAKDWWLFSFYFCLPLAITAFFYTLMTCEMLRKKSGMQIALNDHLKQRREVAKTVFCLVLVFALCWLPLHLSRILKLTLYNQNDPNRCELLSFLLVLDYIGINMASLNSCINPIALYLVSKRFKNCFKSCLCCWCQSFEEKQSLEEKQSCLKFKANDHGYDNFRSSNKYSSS

With `Cc1nccn1-c1ccc(Sc2cccc(C3(C(N)=O)CCOCC3)c2)cc1`, in [1], the molecule was classed as inactive.
Consider `CCCCCCCCN(C)C`, for which the outcome in assay [2] and in [3] was inactive.
Take `CC(C)CCCCCCOC(=O)C1CCCCC1C(=O)OCCCCCCC(C)C` (configuration not stated): the result in assay [4] was inactive.
As to `c1ccc2cc3ccccc3cc2c1`, the molecule was classed as inactive in assay [3].
As a reminder, the AC50 is the concentration at which the activity in the assay is half-maximal. Consider `CCCCCCCC/C=C\CCCCCCCC(=O)OC[C@@H](O)[C@H]1OC[C@H](O)[C@H]1O`, for which the AC50 in [5] is 34.5 µM (active).
In the case of `O=C(NO)C1(NS(=O)(=O)c2ccc(Oc3ccc(F)cc3)cc2)CCOCC1`, the AC50 in assay [6] is 25 µM (active).
For `C=CCc1cc(S(=O)(=O)c2ccc(O)c(CC=C)c2)ccc1O`, the AC50 in assay [7] is 8.06 µM (active); in assay [1] it was 17.1 µM (active); in [6], 25 µM (active); in assay [8], 33.1 µM (active); in assay [5] it was 9.78 µM (active).
For `COc1cc(C(C)C)c2c(c1)S(=O)(=O)N(COc1cc(=O)n3cccc(OCCN4CCCCC4)c3n1)C2=O`, the AC50 in assay [7] is 0.424 µM (active); in assay [8], 1.6 µM (active); in [5] it was 6.25 µM (active).
Regarding `O=S(=O)(O)c1ccc(N=Nc2c(O)ccc3cc(S(=O)(=O)O)ccc23)cc1`, the AC50 in assay [6] is 32 µM (active); in [8], 8.72 µM (active); in assay [5] it was 38.4 µM (active).
Consider `O=C(O)c1ccc2c(c1)nc(C(=O)NC1CCN(C3CC3)CC1)n2Cc1cc(-c2ccc(Cl)s2)on1`, for which, in [7], the call was inactive.
As for `CCn1nc(C)c2c1C(=O)NCC(c1ccc(O)cc1)=N2`, the molecule was classed as inactive in assay [7], in assay [2], in [3] and in assay [5].
As to `OCC(CO)(CO)CO`, the call in assay [2] and in assay [9] was inactive.
Take `CCCCCCCCCCCCCCCCOS(=O)(=O)O`: the AC50 was 3.6 µM (active) in assay [7], 12.5 µM (active) in assay [6], 18.1 µM (active) in assay [3] and 4.49 µM (active) in assay [5]. In addition, the outcome in assay [8] was inactive.
On to `c1ccc(C(O[C@@H]2CCCN(CCc3ccc4c(c3)OCO4)C2)c2ccccc2)cc1`, for which the AC50 in [7] was 2.51 µM (active); in assay [4] it was 13.5 µM (active); in assay [6] it was 14.8 µM (active); in [8] it was 5.47 µM (active); in assay [3], 5.62 µM (active); in [5] it was 4.11 µM (active). Moreover, in [2], the molecule was classed as inactive.
With `CC[C@H](C)C(=O)O[C@H]1C[C@H](O)C=C2C=C[C@H](C)[C@H](CC[C@@H](O)C[C@@H](O)CC(=O)O)[C@H]21`, in [10], the molecule was classed as inactive.
For the molecule `Cc1ncc([C@@H](CCCCCCc2ccc3c(n2)NCCC3)CC(=O)O)cn1`, the AC50 in assay [7] is 16.2 µM (active).
In the case of `CCc1ccc(O)c(C(C)(C)C)c1`, the outcome in [8] was inactive.
Regarding `O=c1[nH]cnc2c1ncn2[C@H]1CC[C@@H](CO)O1`, the call in assay [6] and in [5] was inactive. Besides, in assay [8], the AC50 is 32.7 µM (active).
In the case of `CCCCCCCCCC`, the molecule was called inactive in assay [7], in assay [8] and in [5].
As for `CCN(CC)C(=S)SSC(=S)N(CC)CC`, the outcome in [1] was inactive.
